Measurements from PubChem BioAssay (NCI).
About 83,000 compounds went through this panel and 20% of them were active in at least one assay; those are over-represented in the sample as a whole.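 Interpretation: 100, growth as untreated; towards 0, rising growth inhibition; 0, no net growth; 0 to -100, cell death. Compounds scoring below 10 were considered active.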 Values without a mark were called inactive. The source made the active and inactive calls.

How the values were obtained:
Test in all cases: NCI-60 one-dose screen, 48 h (100 = growth as untreated, 0 = no growth, -100 = all killed)
Details in all cases: 10 µM
DU-145 prostate = tested on: DU-145 prostate
K-562 leukemia = tested on: K-562 leukemia
MALME-3M melanoma = tested on: MALME-3M melanoma
MDA-MB-231 breast = tested on: MDA-MB-231 breast
RXF 393 renal = tested on: RXF 393 renal
SF-268 CNS = tested on: SF-268 CNS
SF-295 CNS = tested on: SF-295 CNS
SF-539 CNS = tested on: SF-539 CNS
UACC-257 melanoma = tested on: UACC-257 melanoma
M14 melanoma = tested on: M14 melanoma
HCT-15 colon = tested on: HCT-15 colon
HT29 colon = tested on: HT29 colon
SNB-75 CNS = tested on: SNB-75 CNS
SNB-19 CNS = tested on: SNB-19 CNS
U251 CNS = tested on: U251 CNS
PC-3 prostate = tested on: PC-3 prostate
SK-MEL-5 melanoma = tested on: SK-MEL-5 melanoma
UACC-62 melanoma = tested on: UACC-62 melanoma
LOX IMVI melanoma = tested on: LOX IMVI melanoma
SK-MEL-28 melanoma = tested on: SK-MEL-28 melanoma

Row | Compound | growth (DU-145 prostate) | growth (K-562 leukemia) | growth (MALME-3M melanoma) | growth (MDA-MB-231 breast) | growth (RXF 393 renal) | growth (SF-268 CNS) | growth (SF-295 CNS) | growth (SF-539 CNS) | growth (UACC-257 melanoma) | growth (M14 melanoma) | growth (HCT-15 colon) | growth (HT29 colon) | growth (SNB-75 CNS) | growth (SNB-19 CNS) | growth (U251 CNS) | growth (PC-3 prostate) | growth (SK-MEL-5 melanoma) | growth (UACC-62 melanoma) | growth (LOX IMVI melanoma) | growth (SK-MEL-28 melanoma)
1 | CC(C)CCN(CCC(C)C)CC(=O)Nc1ccc(S(=O)(=O)c2ccc(NC(=O)CN(CCC(C)C)CCC(C)C)cc2)cc1 | 54% | 3.86% (active) | 19.4% | 31% | 24.9% | 34.5% | 90.1% | 21.4% | 56.2% | 31.6% | 10.4% | 10.3% | 79.3% | 52.6% | 10.5% | 39.7% | 47% | 29.7% | -78.4% (active) | 72.6%
2 | O=S(=O)(Oc1ccc(-c2ccc3sccc3c2)cc1)c1ccc(F)cc1 | 104% | 78.7% | 106% | 108% | 110% | 108% | 96.4% | 110% | 106% | 113% | 88.9% | 96% | 120% | 103% | 101% | 91% | 97.6% | 80.2% | 96.9% | 103%
3 | CN(C)c1ccc(/C=N/NC(=O)c2cccc3ccccc23)c(Cl)c1 | 17.1% | 11.6% | 53.4% | 67.7% | 7.47% (active) | 59% | 19.1% | 19.9% | 35.8% | 27.6% | 27.9% | 12.9% | 20.3% | 52.6% | 23.9% | 20.3% | 24.3% | 46.4% | 37.9% | 42%
4 | CC(C)c1cc(N=O)cc(C(C)C)c1O | 119% | 106% | 110% | 99.3% | 110% | 104% | 102% | 109% | 94.8% | 123% | 98.4% | 109% | 99.9% | 95.2% | 98.5% | 97.5% | 105% | 96.3% | 96.1% | 105%
5 | CCCCN(CCCC)C(=O)[C@H](CC)[C@@H]1CC[C@@H](C)[C@@H]([C@H](C)[C@@H](O)[C@@H](C)C(=O)[C@H](CC)C2O[C@]3(C=CC(=O)[C@]4(CC[C@@](C)([C@H]5CC[C@](O)(CC)[C@H](C)O5)O4)O3)[C@H](C)C[C@@H]2C)O1 (some centres not stated) | 84.9% | 24.4% | -5.97% (active) | 46.8% | 47% | 68.6% | 2.72% (active) | 59.6% | 21.3% | 30% | 54% | 20.9% | 33.3% | 27% | 32.7% | 12.5% | 18% | 22.5% | 43.5% | 23.8%
6 | Oc1ccc(/C=N/N=C2c3ccccc3-c3ccccc32)c(O)c1 | 90% | 64.8% | 105% | 48.3% | 49.6% | 83.1% | 101% | 89.1% | 84.7% | 74.4% | 46.4% | 97.5% | 73.1% | 80.3% | 78.7% | 72.9% | 25.8% | 58.6% | 70.3% | 74.5%
7 | CNS(=O)(=O)Oc1ccc(-c2sc3cc(OS(=O)(=O)NC)ccc3c2C(=O)c2ccc(OCCN3CCCCC3)cc2)cc1 | 98.2% | 9.88% (active) | 57.7% | 79.1% | 38.8% | 87.9% | 89.3% | 65% | 70% | 65.7% | 35.2% | 31.1% | 69.3% | 82.7% | 66.9% | 42.4% | 49.7% | 74.7% | 32.8% | 79.2%
8 | COc1cccc(C2C(C#N)=C(N)Oc3cc(N)ccc32)c1 (configuration not stated) | 10.6% | 11.9% | 51.9% | 48.8% | -7.34% (active) | 47.1% | 5.3% (active) | 4.8% (active) | 47.2% | 10.9% | 40.3% | 2.39% (active) | 3.44% (active) | 44.6% | 4.8% (active) | 25.4% | 21.5% | 41.7% | 43.6% | 46.9%
9 | O=C(N/N=C/c1ccc(Cl)cc1)c1ccc(Cc2n[nH]c(=O)c3cccnc23)cc1 | 112% | 106% | 93.2% | 102% | 91.2% | 98.6% | 101% | 89.7% | 97.1% | 99.6% | 97.1% | 99.3% | 84.5% | 89% | 103% | 95.4% | 100% | 94.2% | 100% | 104%
10 | CCN(CC)CCOC(=O)c1cc(OCc2ccccc2)c(OCc2ccccc2)c(OCc2ccccc2)c1 | 64.6% | 0.819% (active) | 54% | 16% | 47% | 59.3% | 84.5% | 81.1% | 73.8% | 18.4% | 13.1% | 7.14% (active) | 72.1% | 56.9% | 18.3% | 49.6% | 63.3% | – | -16.9% (active) | 63.2%
11 | c1ccc(CSc2ncccc2-c2nnc(SCCN3CCOCC3)o2)cc1 | 112% | 117% | 111% | 114% | 123% | 107% | 106% | 132% | 147% | 108% | 105% | 111% | 79.6% | 115% | 117% | 111% | 102% | 113% | 108% | 107%
12 | COc1cc(/C=C/c2cc(/C=C/c3ccc(O)c(OC)c3)n(C(=O)Nc3ccc(C)cc3)n2)ccc1O | 2.02% (active) | 2.29% (active) | 17.3% | 19.9% | -47.5% (active) | -11.5% (active) | 0.531% (active) | 5.95% (active) | 4.8% (active) | 2.3% (active) | 15.2% | -22.4% (active) | 9.53% (active) | 20.3% | 6.19% (active) | 8.08% (active) | 1.16% (active) | – | 1.89% (active) | 13.2%
13 | CCOC(=O)c1cc(C(=O)c2cc(OC)c(OC)c(OC)c2)n2ncc3ccccc3c12 | 83.6% | 23% | 70.5% | 98.7% | 88.3% | 84% | 72.5% | 86.7% | 57.1% | 50.2% | 58.5% | 29.6% | 79.5% | 88.2% | 81% | 54.6% | 34.5% | 70.2% | 66.3% | 90.9%
14 | O=C(CI)OCC(COC(=O)CI)OC(=O)CI | 59.5% | 41.6% | 24.3% | 91.3% | 24.7% | 93.2% | 94.8% | 114% | 76.5% | 83.2% | 53% | 79.2% | 116% | 101% | 100% | 94% | 93.1% | 80.9% | – | 92.3%
15 | CC[C@H]1OC(=O)[C@H](C)[C@@H](O[C@H]2C[C@@](C)(OC)[C@@H](O)[C@H](C)O2)[C@H](C)[C@@H](O[C@@H]2O[C@H](C)C[C@H](N(C)C)[C@H]2O)[C@](C)(OC)C/C(C)=C2/O[C@@]1(C)C=C2C | 76.9% | -19.6% (active) | -80% (active) | -44.2% (active) | 21.3% | 64.1% | 95.5% | 64.7% | 17.7% | -75.1% (active) | -33.5% (active) | -7.11% (active) | 49.1% | 57.4% | 2.36% (active) | 53.3% | 18.8% | -83.8% (active) | -85.1% (active) | -57.1% (active)
